Results: PubChem BioAssay AID1159580 (chemical genetic matrix, 2015)
In all, about 5,500 compounds went through this assay and about 2,000 (36%) were called active. About 18% were inconclusive and are not listed. No stated cut-off is given here; in the data, active means normalized growth mostly below about 0.91 (no sharp cut-off); inconclusive means no clear call, values can overlap the other calls; inactive means mostly above about 0.92. The list shows a part of the results.

Test: chemical genetic growth profiling, strain panel (AID 1159580);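 further: tested at 20 µM; growth read once vehicle control cultures reached saturation at 30 °C; 1 = growth at the plate median or of vehicle wells; lower values mean less growth of the strain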
Conditions: growth OD
[1] = S. cerevisiae deletion strains, locus YDL101C, strain DUN1, hits give low values
[2] = S. cerevisiae deletion strains, locus YHR030C, strain SLT2, hits give low values
[3] = S. cerevisiae deletion strains, locus YAL013W, strain DEP1, hits give low values
[4] = S. cerevisiae deletion strains, locus YBR229C, strain ROT2, hits give low values
[5] = S. cerevisiae deletion strains, locus YCL061C, strain MRC1, hits give low values
[6] = S. cerevisiae deletion strains, locus YDL134C, strain PPH21, hits give low values
[7] = S. cerevisiae deletion strains, locus YDR150W, strain NUM1, hits give low values
[8] = S. cerevisiae deletion strains, locus YEL061C, strain CIN8, hits give low values
[9] = S. cerevisiae deletion strains, locus YGR078C, strain PAC10, hits give low values
[10] = S. cerevisiae deletion strains, locus YHR087W, strain rtc3, hits give low values
[11] = S. cerevisiae deletion strains, locus YJR075W, strain HOC1, hits give low values
[12] = S. cerevisiae deletion strains, locus YKL190W, strain CNB1, hits give low values
[13] = S. cerevisiae deletion strains, locus YLR039C, strain RIC1, hits give low values
[14] = S. cerevisiae deletion strains, locus YLR058C, strain SHM2 (second series), hits give low values
[15] = S. cerevisiae deletion strains, locus YLR085C, strain ARP6, hits give low values
[16] = S. cerevisiae deletion strains, locus YLR262C, strain YPT6, hits give low values
[17] = S. cerevisiae deletion strains, locus YML094W, strain GIM5, hits give low values
[18] = S. cerevisiae deletion strains, locus YMR219W, strain ESC1, hits give low values
[19] = S. cerevisiae deletion strains, locus YMR263W, strain SAP30, hits give low values
[20] = S. cerevisiae deletion strains, locus YNL153C, strain GIM3, hits give low values
[21] = S. cerevisiae deletion strains, locus YNL298W, strain CLA4 (second series), hits give low values
[22] = S. cerevisiae deletion strains, locus YNL322C, strain KRE1, hits give low values
[23] = S. cerevisiae deletion strains, locus YNR030W, strain Alg12, hits give low values
[24] = S. cerevisiae deletion strains, locus YOL006C, strain TOP1, hits give low values
[25] = S. cerevisiae deletion strains, locus YPL055C, strain LGE1, hits give low values
[26] = S. cerevisiae deletion strains, locus YPL241C, strain CIN2, hits give low values
[27] = S. cerevisiae deletion strains, locus YPR135W, strain CTF4, hits give low values
[28] = S. cerevisiae strains, strain wild type, hits give low values
[29] = S. cerevisiae deletion strains, locus YJR043C, strain POL32, hits give low values
[30] = S. cerevisiae deletion strains, locus YMR307W, strain GAS1, hits give low values

Measured: normalized growth

O=[N+]([O-])c1ccc(S(=O)(=O)c2ccccc2)nc1S(=O)(=O)c1ccccc1
active: S. cerevisiae deletion strains, locus YAR019C, strain CDC15, hits give low values 0.882 | S. cerevisiae deletion strains, locus YDL214C, strain PRR2, hits give low values 0.393 | S. cerevisiae deletion strains, locus YDR477W, strain SNF1, hits give low values 0.473 | S. cerevisiae deletion strains, locus YER123W, strain YCK3, hits give low values 0.223 | S. cerevisiae deletion strains, locus YER133W, strain GLC7, hits give low values 0.361 | S. cerevisiae deletion strains, locus YFR019W, strain FAB1, hits give low values 0.62 | S. cerevisiae deletion strains, locus YGR040W, strain KSS1, hits give low values 0.443 | S. cerevisiae deletion strains, locus YGR052W, strain FMP48, hits give low values 0.353 | [2] 0.334 | S. cerevisiae deletion strains, locus YHR082C, strain KSP1, hits give low values 0.364 | S. cerevisiae deletion strains, locus YHR205W, strain SCH9, hits give low values 0.47 | S. cerevisiae deletion strains, locus YJL095W, strain BCK1, hits give low values 0.401 | S. cerevisiae deletion strains, locus YJR066W, strain TOR1 (second series), hits give low values 0.438 | S. cerevisiae deletion strains, locus YJR066W, strain TOR1, hits give low values 0.299 | S. cerevisiae deletion strains, locus YKL193C, strain SDS22, hits give low values 0.871 | S. cerevisiae deletion strains, locus YKL203C, strain TOR2, hits give low values 0.555 | S. cerevisiae deletion strains, locus YLR113W, strain HOG1, hits give low values 0.184 | S. cerevisiae deletion strains, locus YLR133W, strain CKI1, hits give low values 0.691 | S. cerevisiae deletion strains, locus YML070W, strain DAK1, hits give low values 0.433 | S. cerevisiae deletion strains, locus YMR277W, strain FCP1, hits give low values 0.87 | S. cerevisiae deletion strains, locus YNL183C, strain NPR1, hits give low values 0.178 | S. cerevisiae deletion strains, locus YOL078W, strain AVO1, hits give low values 0.879 | S. cerevisiae deletion strains, locus YOL136C, strain PFK27, hits give low values 0.533 | S. cerevisiae deletion strains, locus YOR119C, strain RIO1, hits give low values 0.442 | S. cerevisiae deletion strains, locus YPL256C, strain CLN2, hits give low values 0.293 | S. cerevisiae deletion strains, strain TSCII, hits give low values 0.872
inactive: S. cerevisiae deletion strains, locus YBL105C, strain PKC1, hits give low values 0.914 | S. cerevisiae deletion strains, locus YBR135W, strain CKS1, hits give low values 0.903 | S. cerevisiae deletion strains, locus YBR136W, strain MEC1, hits give low values 0.93 | S. cerevisiae deletion strains, locus YBR160W, strain CDC28, hits give low values 0.915 | S. cerevisiae deletion strains, locus YDL017W, strain CDC7, hits give low values 0.942 | S. cerevisiae deletion strains, locus YDL028C, strain MPS1, hits give low values 0.972 | [1] 0.922 | S. cerevisiae deletion strains, locus YDL108W, strain KIN28, hits give low values 0.94 | S. cerevisiae deletion strains, locus YDL132W, strain cdc53, hits give low values 0.931 | S. cerevisiae deletion strains, locus YDR052C, strain DBF4, hits give low values 0.942 | S. cerevisiae deletion strains, locus YDR054C, strain cdc34, hits give low values 0.904 | S. cerevisiae deletion strains, locus YDR226W, strain ADK1, hits give low values 0.904 | S. cerevisiae deletion strains, locus YFL009W, strain cdc4, hits give low values 0.918 | S. cerevisiae deletion strains, locus YFL029C, strain CAK1, hits give low values 0.885 | S. cerevisiae deletion strains, locus YFR003C, strain YPI1, hits give low values 0.974 | S. cerevisiae deletion strains, locus YFR028C, strain CDC14, hits give low values 0.893 | S. cerevisiae deletion strains, locus YGR092W, strain DBF2, hits give low values 0.785 | S. cerevisiae deletion strains, locus YHR079C, strain IRE1, hits give low values 0.88 | S. cerevisiae deletion strains, locus YIL147C, strain SLN1, hits give low values 0.974 | S. cerevisiae deletion strains, locus YJR016C, strain ILV3, hits give low values 0.936 | S. cerevisiae deletion strains, locus YKL048C, strain ELM1, hits give low values 0.948 | S. cerevisiae deletion strains, locus YKL101W, strain HSL1, hits give low values 0.777 | S. cerevisiae deletion strains, locus YLR403W, strain SFP1, hits give low values 0.748 | S. cerevisiae deletion strains, locus YMR001C, strain CDC5, hits give low values 0.896 | S. cerevisiae deletion strains, locus YMR205C, strain PFK2 (second series), hits give low values 0.785 | S. cerevisiae deletion strains, locus YNL006W, strain LST8, hits give low values 0.99 | S. cerevisiae deletion strains, locus YNL020C, strain ARK1, hits give low values 0.874 | S. cerevisiae deletion strains, locus YNL161W, strain CBK1, hits give low values 0.919 | S. cerevisiae deletion strains, locus YNL207W, strain RIO2, hits give low values 0.916 | S. cerevisiae deletion strains, locus YNL222W, strain SSU72, hits give low values 0.915 | S. cerevisiae deletion strains, locus YOR061W, strain CKA2, hits give low values 0.879 | S. cerevisiae deletion strains, locus YOR231W, strain MKK1, hits give low values 0.809 | S. cerevisiae deletion strains, locus YOR329C, strain SCD5, hits give low values 0.973 | S. cerevisiae deletion strains, locus YPL153C, strain RAD53, hits give low values 0.729 | S. cerevisiae deletion strains, locus YPL204W, strain HRR25, hits give low values 0.706 | S. cerevisiae deletion strains, locus YPL209C, strain IPL1, hits give low values 0.913 | S. cerevisiae deletion strains, locus YPR025C, strain CCL1, hits give low values 0.911 | S. cerevisiae deletion strains, locus YPR106W, strain ISR1, hits give low values 0.921 | S. cerevisiae deletion strains, locus YPR111W, strain DBF20, hits give low values 0.909 | S. cerevisiae deletion strains, strain NNK1, hits give low values 0.938

CC(C)(C)OC(=O)C(C)(C)S(=O)(=O)c1ccc(Cl)cc1
inactive: [3] 1.01 | [4] 0.983 | [5] 0.979 | [1] 0.977 | [6] 0.995 | [7] 0.992 | [8] 1 | [9] 0.992 | [2] 0.955 | [10] 1.01 | [11] 0.973 | [12] 0.994 | [13] 0.958 | [14] 1.01 | [15] 1.05 | [16] 0.927 | [17] 0.987 | [18] 0.995 | [19] 0.992 | [20] 0.98 | [21] 1.02 | [22] 0.984 | [23] 0.983 | [24] 1.01 | [25] 1.02 | [26] 1.01 | [27] 1.04 | [28] 1

Cc1c(S(=O)(=O)c2ccc(Cl)cc2)cnc2cc(C(C)(C)C)nn12
inactive: [3] 1.01 | [4] 1.02 | [1] 1 | [6] 1.03 | [7] 0.987 | [8] 1.01 | [9] 1.01 | [2] 1.07 | [10] 1.01 | [29] 1.01 | [11] 1.01 | [13] 1.03 | [14] 1.01 | [15] 1.02 | [16] 1.03 | [17] 1.01 | [18] 1.01 | [19] 0.982 | [30] 0.945 | S. cerevisiae deletion strains, locus YNL128W, strain TEP1, hits give low values 1.01 | [20] 1 | [21] 1.05 | [22] 1.01 | [23] 1.05 | [24] 1.06 | [25] 1.01 | [26] 0.996 | [27] 1.06

O=[N+]([O-])c1cc(Cl)ccc1S(=O)(=O)c1ccccc1
inactive: [3] 0.987 | [4] 0.996 | [5] 0.994 | [1] 0.98 | [6] 0.999 | [7] 0.97 | [8] 0.969 | [9] 0.993 | S. cerevisiae deletion strains, locus YGR229C, strain SMI1, hits give low values 0.98 | [2] 0.836 | [10] 1.02 | [29] 0.978 | [11] 0.995 | [14] 0.996 | [15] 0.796 | [17] 0.933 | [18] 0.998 | [19] 0.996 | [30] 0.829 | [20] 0.985 | [21] 0.955 | [22] 0.987 | [23] 0.974 | [25] 0.996 | [26] 0.958 | [27] 0.803
active: [13] 0.634 | [16] 0.705

O=[N+]([O-])c1ccc(S(=O)(=O)c2ccc(Cl)cc2)cc1O
inactive: [6] 0.938 | [7] 0.811 | [8] 0.924 | [2] 0.954 | [12] 0.978 | [15] 0.947 | [17] 0.94 | [21] 0.915 | [23] 0.94 | [26] 0.934 | [27] 0.99 | [28] 0.952
active: [3] 0.82 | [4] 0.766 | [1] 0.715 | [9] 0.81 | [10] 0.692 | [29] 0.832 | [11] 0.64 | [13] 0.723 | [14] 0.822 | [16] 0.639 | [18] 0.797 | [19] 0.814 | [20] 0.846 | [22] 0.86 | [25] 0.709
